Screening data from PubChem.
ssDAF-12 act: S. stercoralis DAF-12 nuclear receptor activators, primary screen, cell-based, luminescence, HEK293, GRIP1 co-expression, lit1-tk-luc | Nuclear hormone receptor DAF-12 (Strongyloides stercoralis) | AID 652126, 2013 | activation, % at 6.8 µM | HEK293 ssDAF-12/GRIP1 lit1-tk-luc reporter; % of 3 µM dafachronic acid response | hit rate 1% among 370,000;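 active = activation above the mean over all tested compounds plus 3 SD, cut at about 0.9% in these data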;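 also: 0% = DMSO-only wells and 100% = 3 µM delta7-dafachronic acid wells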
hcDAF-12 act: H. contortus DAF-12 nuclear receptor activators, primary screen, cell-based, luminescence, HEK293, lit1-tk-luc reporter. activation, % at 6.8 µM. HEK293 hcDAF-12 lit1-tk-luc reporter; 0% DMSO, 100% Δ7-dafachronic acid. hit rate 1.4% among 370,000;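 active = activation above the mean of all tested compounds plus 3 SD, cut at about 5.5% in these data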;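 also: 100% = response to 3 µM Δ7-dafachronic acid high control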
DAX1 inh-1: DAX1 (NR0B1) inhibitors on StAR promoter, primary screen, cell-based, luminescence, SF-1 (NR5A1), full-length DAX-1; HEK293T StAR-luciferase reporter, SF-1/DAX-1 repression relief; inhibition, % at 6.8 µM; hit rate 1.1% among 370,000;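 active = inhibition above the mean over all tested compounds plus 3 SD, cut at about 3.6% in these data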;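 also: 0% = DAX-1 cells with DMSO and 100% = cells lacking DAX-1 with DMSO; higher inhibition means more luminescence from relief of DAX-1 repression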
hgDAF-12 ag: H. glycines DAF-12 receptor agonists, primary screen, cell-based, luminescence, HEK293, GAL4 fusion, UAS-luciferase. Nuclear hormone receptor DAF-12 (Heterodera glycines), GAL4 fusion. HEK293 GAL4-hgDAF12 UAS-luciferase reporter, agonist luminescence; normalized to butyrate control. activation, % at 6.8 µM. hit rate 1.8% among 370,000. AID 687014, 2013;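 active = activation above a cutoff set at the mean of all screened compounds plus 3 SD, cut at about 10% in these data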;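 also: 0% = DMSO wells and 100% = sodium butyrate wells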
DAX1 inh-2: DAX1 (NR0B1) inhibitors, primary screen, cell-based, HEK293, Gal4-DAX1, luciferase luminescence. Nuclear receptor subfamily 0 group B member 1 (Homo sapiens), P51843. inhibition, % at 6.75 µM. HEK293 Gal4-DAX1 luciferase reporter. hit rate 0.99% among 340,000;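 active = inhibition above the mean over all tested compounds plus 3 SD, cut at about 4.2% in these data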;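 also: 0% = DAX1-transfected cells with DMSO and 100% = empty-vector control cells with DMSO; inhibition shows as a rise in luminescence from relieved DAX1 repression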
Target sequence (P51843 207-470 limits assumed): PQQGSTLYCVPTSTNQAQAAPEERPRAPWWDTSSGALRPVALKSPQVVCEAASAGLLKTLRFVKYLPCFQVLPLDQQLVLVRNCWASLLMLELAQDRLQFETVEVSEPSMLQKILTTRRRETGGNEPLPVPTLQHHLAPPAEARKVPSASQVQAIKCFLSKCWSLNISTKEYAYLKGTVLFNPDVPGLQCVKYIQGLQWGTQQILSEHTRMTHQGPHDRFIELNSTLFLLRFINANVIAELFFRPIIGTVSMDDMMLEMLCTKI
SMARCA2 activ: SMARCA2 (BRM) function activators, primary screen, cell-based, luminescence, high throughput; MG213 cells, MMTV-luciferase reporter, dexamethasone, overnight; activation, % at 9.1 µM; hit rate 1% among 370,000; AID 652017, 2013; in the data active = activation above about 7.8%;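 also: 0% = vehicle wells and 100% = reference activator wells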
* hit, by the source's call; . = not tested or not shown. The list is not random: actives were taken first. Their share in the collection is about 4.8%.

SMILES | ssDAF-12 act | hcDAF-12 act | DAX1 inh-1 | hgDAF-12 ag | DAX1 inh-2 | SMARCA2 activ
Cc1cc(S(=O)(=O)Nc2ccc(C(=O)N3CC(C)OC(C)C3)cc2)ccc1F (centres undefined) | -1 | 1 | 0 | 0 | 2 | -1
CCCCCCCCS(=O)C1CS(=O)(=O)CC1O (centres undefined) | -2 | 0 | 0 | 0 | 4.7* | -2
CCOc1ccc(-n2c(SCc3cc(=O)oc4cc(C)c(C(C)C)cc34)nnc2-c2cccnc2)cc1 | -2 | 2 | 0 | 3 | 2 | -1
CCOc1ccc(C(=O)c2nc3c(n2O)CCCCC3)cc1 | -1 | -1 | 0 | -1 | 1 | -2
CCC(C)c1ccc(NC(=O)C2CC3CCC2C3)cc1 (centres undefined) | -1 | 1 | 1 | 7 | 4.7* | 7
CCN1C(=NCc2ccco2)N[C@@H](c2cccc(C(F)(F)F)c2)C(C(=O)OC)=C1C | -1 | 0 | 1 | 0 | 1 | 1
N#C/C(=C/c1ccc(N2CCCCCC2)o1)c1ccc(Cl)cc1 | . | . | . | . | -1 | .
C1=Cc2ccccc2Nc2ccccc21 | 0 | 2 | -1 | 1 | 1 | -2
N#Cc1cnn2c1nc(N1CCCCC1)c1ccccc12 | -1 | -2 | 1 | 1 | 1 | 5
Cc1nn(C)c(C)c1NC(=O)CCl | 1.2* | 4 | -1 | -7 | 1 | -3
CC(NC(=O)C(NS(=O)(=O)c1cccs1)C(C)C)c1ccc(S(N)(=O)=O)cc1 (centres undefined) | -1 | -1 | 0 | -2 | 1 | -4
CCCCNC(=O)Nc1nnc(-c2ccc(OCC)cc2)o1 | -1 | 1 | 0 | 1 | 5.5* | -3
Cc1ccc(-c2cc(-c3ccccc3)nc(Cl)n2)cc1 | 0 | 6.0* | 1 | 3 | -1 | -2
COc1cccc(/C=C2\Oc3ccc(O)cc3C2=O)c1O | 1.8* | 6.0* | 4.0* | 7 | 1 | 5
Cn1ccc(NC(=O)c2ccc([N+](=O)[O-])cc2)n1 | 0 | -2 | 1 | 1 | 7.0* | 0
O=C(O)Cn1c(SCc2cccc3ccccc23)nc2ccccc21 | 0 | 6.1* | 0 | 1 | 0 | 2
Cc1nc(N[C@@H](Cc2c[nH]c3ccccc23)C(=O)O)c2oc3ccccc3c2n1 | 1 | 5.9* | 0 | 4 | . | -1
Nc1c(-c2ccc(Cl)cc2)nnn1-c1ccccc1 | -1 | 2 | 2 | 11* | 3 | 3
COc1ccc(Br)cc1CN(C)CC(=O)Nc1ccccc1Cl | -1 | 0 | -1 | -4 | -1 | 1
O=C(CNc1ccccc1)Nc1ccc(F)cc1 | 0.9* | 5 | 3 | 11* | 2 | 3
CN1CCC(N2CCN(C3CN(Cc4cn(Cc5ccc(F)cc5)nn4)S(=O)(=O)C3)CC2)CC1 (centres undefined) | -1 | -1 | 3 | 4 | . | -1
Cn1c(=O)c2[nH]c(=O)cnc2n(C)c1=S | -1 | 0 | 0 | -1 | 0 | 1
CN1C(=O)NC(c2ccccc2)C2=C1CN(CCc1ccccc1)C2=O (centres undefined) | -2 | -1 | 0 | 3 | 1 | -2
Cc1ccc(C(=O)N2CCN(C)CC2)cc1[N+](=O)[O-] | -2 | -2 | 0 | -3 | 4.6* | -2
CN(CC(=O)Nc1ccccc1C(=O)NC1CC1)Cc1ccc(Cl)cc1 | -1 | -1 | -1 | -3 | 1 | 7.9*
SMILES | ssDAF-12 act | hcDAF-12 act | DAX1 inh-1 | hgDAF-12 ag | DAX1 inh-2 | SMARCA2 activ
N=c1sccn1CC(=O)Nc1ccc(Cl)c(S(=O)(=O)N2CCOCC2)c1 | -1 | 1 | -1 | -3 | 1 | 4
C=CCN(Cc1ccc(Cl)s1)C(=O)CNC(=O)CNC(=O)c1ccc(Cl)cc1Cl | -1 | -2 | -2 | 0 | -1 | -3
O=C(Cc1cccs1)Nc1nc2c(s1)CCCC2 | -2 | -1 | 1 | -4 | -1 | 3
Cn1c2ccccc2c2cc(C(=O)O)ccc21 | 0 | 5.9* | 2 | 0 | 1 | -3
COc1ccccc1CCC[C@@H](CCS(=O)(=O)C(C)C)CC1CCCCC1 | 2.2* | -1 | -1 | -1 | . | -4
COc1cc(NC(=O)c2ccccc2)c(OC)cc1NC(=O)CSc1[nH]c(=O)cc(C)c1C#N | -1 | -1 | 0 | 0 | 4.4* | -1
O=C(NNC(=O)c1ccc([N+](=O)[O-])cc1Cl)c1ccncc1 | 1.0* | 3 | 1 | 3 | 1 | -1
COC(=O)C1(C(=O)OC)C[C@H](/C=C/c2ccccc2)N(Cc2ccccc2OC)[C@@H]1c1ccccc1 | -1 | -1 | 3.9* | 1 | . | 4
O=C(CNc1ccc(Br)cc1)c1ccc(O)cc1 | -1 | 0 | 0 | 6 | 1 | 2
CC1(C)OC(=O)C(=NNc2ccc(O)cc2)C(=O)O1 | -2 | -4 | -1 | 0 | -1 | 1
CC(=O)c1ccc(NC(=O)Nc2ccncc2)cc1 | -1 | -1 | 0 | 7 | -2 | 3
O=C(NCc1ccccc1)c1ccc2c(=O)n3c(nc2c1)CCCCC3 | -1 | -1 | 0 | 2 | 0 | 3
O=C(CC(c1ccccc1)(c1ccccc1)c1ccccc1)N[C@@H](Cc1ccc(O)cc1)C(=O)O | -1 | -1 | 0 | 0 | 1 | -1
COc1cccc(/C=N/n2cncn2)c1OCC#N | -1 | -2 | 0 | -2 | 1 | -1
COc1ccc(CN(CC(=O)NC2CCCCC2)C(=O)CCCC(=O)Nc2ccccn2)cc1 | 0 | 3 | 0 | -2 | 2 | 0
O=C(c1cccs1)c1coc2ccc(O)cc12 | -1 | 2 | 1 | 12* | 4 | 7
CCOc1ccccc1OCCCC(=O)Nc1cccc(-n2cnnn2)c1C | -1 | -1 | 1 | -2 | 0 | 2
